About 560 (40%) of roughly 1,400 compounds were called active. The set was probably picked from earlier hits. Some of the results follow. A number with no mark means an inactive call.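 How the source made its calls: active means mean inhibition over duplicate tests at 10 µM above 50%; inactive means the rest.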

The assay is described as follows: ASC/caspase-1 reporter retest in S. cerevisiae at one dose, specificity check for NALP1 project (AID 488857). Particulars: S. cerevisiae ASC/Caspase-1, beta-galactosidase luminescence, 24 h; at 10 µM; stronger effect = higher value.
In general, inhibition refers to the percentage by which the read-out fell short of the control. `N#CC(C#N)=c1ccc2c(c1)N1C3=C(CCCC3)CC3CCCCC31N=2` (configuration not stated): the inhibition is 8.35%. Regarding `NC(=O)/C=C\C(=O)Nc1cccc(C(F)(F)F)c1`, the inhibition was 72.8% (active). In the case of `COC(=O)c1ccc(NC(=O)C(=O)N2CCCC2)cc1`, the inhibition was 52.5% (active).

For `c1ccc(CC2CCN(c3nnnn3-c3ccccc3)CC2)cc1`, the inhibition is 39.6%.

As for `COC(=O)c1ccccc1NC(=O)C1CCN(C(=O)c2cc(OC)cc(OC)c2)CC1`, the inhibition is 34.1%. With `CN(C)CCCN(C(=O)c1ccc2c(c1)CCCC2)c1nc2ccc(Cl)cc2s1`, the inhibition is 63.9% (active). For the compound `CCN1/C(=C\c2ccc3ccccc3[n+]2CC)Sc2cc(C)ccc21`, the inhibition is 100% (active). Take `CCOc1cc(CNC2CCCC2)cc(Cl)c1OCc1ccc(F)cc1`: the inhibition is 60.9% (active).

Consider `CCOC(=O)/C(=N\Nc1ccc(Cl)cc1)c1csc(Nc2ccccc2)n1`, for which the inhibition is 31.7%. Take `CCNC(=S)SCCOc1ccccc1C`: the inhibition is 79.3% (active).

For `CC1CCCC(NC(=O)C2CCN(S(=O)(=O)N3CCCCC3)CC2)C1C` (configuration not stated), the inhibition is 36.5%. In the case of `CS(=O)(=O)N(Cc1ccccc1)c1ccc(C(=O)Nc2cccnc2)cc1`, the inhibition was 36%. Take `NC(=O)C1(N2CCCCC2)CCN(Cc2nc(-c3cccs3)no2)CC1`: the inhibition is 24.1%. Take `CCCCOc1ccccc1NC(=O)c1ccco1`: the inhibition is 46.5%. For the compound `CCCCCCCCCCOC(=O)Cn1c(COc2ccc(Cl)cc2)[n+](C)c2ccccc21`, the inhibition was 29.6%.

On to `CC[n+]1c(/C=C2\Sc3ccccc3N2C)ccc2cccc(C)c21`, for which the inhibition was 98.1% (active).

Consider `COc1cc(/C=C/C(=O)c2ccc(Cl)s2)cc(OC)c1O`, for which the inhibition was 63.6% (active). `Clc1ccc(Nc2ccc(NCc3ccccc3)nn2)cc1`: the inhibition was 85.7% (active).

In the case of `O=C1C(Nc2ccccc2)=C/C(=N/S(=O)(=O)c2cccs2)c2ccccc21`, the inhibition is 89.7% (active). As to `O=C(Nc1nc(-c2ccncc2)cs1)c1ccc(S(=O)(=O)N2CCOCC2)cc1`, the inhibition is 39.9%. Consider `CC1CCCN(c2nc(NCc3ccco3)nc(N)c2[N+](=O)[O-])C1` (configuration not stated), for which the inhibition is 62% (active). In the case of `C=CCNC(=O)/C(C#N)=C/c1c(C)nn(-c2ccccc2)c1Cl` it was 69.8% (active).

As to `CCOCCCn1c(=NC(C)=O)c(C(=O)OCC)cc2c(=O)n3ccccc3nc21`, the inhibition was 19.2%. `CN1CCN(C2=C(Cl)C(=O)N(CCc3ccccc3)C2=O)CC1`: the inhibition was 47.1%.

As to `Cc1ccc(C(=O)/C=C\C(=O)c2ccc(C)cc2)cc1`, the inhibition is 44.1%. As for `Cc1cccc(NC2=C(Cl)C(=O)OC2NC(=O)c2ccccc2)c1` (configuration not stated), the inhibition was 23.1%. For `COc1ccc(CCNCc2ccc(OCc3ccccc3)cc2)cc1`, the inhibition is 80.8% (active).

The record behind these values is PubChem BioAssay AID488857 (Sanford-Burnham Center for Chemical Genomics, 2010).
